Among the data in PubChem BioAssay are inhibition values, retold here.

Each structure is given as a SMILES string. A number with no mark means an inactive call. How the calls were made is not given here.

Sequence of Pantothenate synthetase (Mycobacterium tuberculosis (strain ATCC 25618 / H37Rv)) (P9WIL5 whole entry, looked up): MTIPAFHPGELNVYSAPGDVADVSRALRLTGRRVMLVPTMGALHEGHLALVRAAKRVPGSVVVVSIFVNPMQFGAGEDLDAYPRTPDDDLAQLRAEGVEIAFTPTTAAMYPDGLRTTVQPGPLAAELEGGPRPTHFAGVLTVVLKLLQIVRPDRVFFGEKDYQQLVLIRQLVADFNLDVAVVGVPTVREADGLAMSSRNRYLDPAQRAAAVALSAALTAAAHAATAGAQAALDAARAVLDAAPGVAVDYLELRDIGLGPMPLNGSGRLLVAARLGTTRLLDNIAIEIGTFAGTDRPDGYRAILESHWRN

This assay addresses Pantothenate synthetase (Mycobacterium tuberculosis (strain ATCC 25618 / H37Rv)) (UniProt P9WIL5). In words: Coupled enzyme confirmation of inhibitors against recombinant Mtb PanC (AID 375).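 Further: 0% = full reaction with vehicle and 100% = no enzyme background.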 As to conditions: coupled enzyme assay; at 10 µM, stronger effect = higher value.
Regarding `COc1ccc(CCn2c(N)c(C#N)c3nc4ccccc4nc32)cc1OC`, the inhibition was 0%.
As to `O=C1C(Cl)=C(N2CCOCC2)C(=O)N1CCc1ccccc1`, the inhibition was 4%.
As for `CCOC(=O)c1cc2sccc2n1CC(=O)Nc1ccc(OC)cc1OC`, the inhibition was 0%.
To `O=C(OCn1nnc2ccccc2c1=O)C1CCN(S(=O)(=O)c2cccs2)CC1` belongs 0%; to `CCCCn1cnc2c1c(=O)n(C)c(=O)n2C`, 2%.
For the compound `CCCCOc1ccc(S(=O)(=O)n2c(C)nc3ccccc32)cc1`, the inhibition is 0%.
To `Cc1ccc(C)c(N2CCN(CCCNC(=O)Cn3cc4c(n3)CCCCC4)CC2)c1` belongs 2%; to `COc1ccc(N2CCN(c3oc(COc4ccccc4)nc3C#N)CC2)cc1`, 0%.
As to `COCCN(C(=O)c1csnn1)C(C(=O)NC(C)(C)C)c1cccc(OC)c1` (centres undefined), the inhibition was 1%.
As to `COc1ccc(-c2nc(CSCC(=O)N3CCN(c4cccc(C)c4)C(C)C3)c(C)o2)cc1OC` (centres undefined), the inhibition was 0%.
In the case of `COc1cc2c(=O)nc3n(c2cc1OC)C(c1ccccc1)N=C(N)N3` (centres undefined), the inhibition is 0%.
`O=C1C2ON(c3ccccc3)C(c3cccnc3)C2C(=O)N1c1ccccc1` (centres undefined): the inhibition is 4%.
As to `CCn1c(=O)cc(SCC(=O)N2CCN(C3CCCCC3)CC2)c2ccccc21`, the inhibition was 2%.
`CC(C)OC(=O)c1ccc(OC(=O)c2cccnc2)cc1`: the inhibition was 0%.
To `OC(CNCCc1ccccc1)c1ccccc1` (centres undefined) belongs 2%; to `COCc1cc(C)nc(SCC(=O)Nc2cccc(C)c2C)c1C#N`, 5%.
`CC(=O)Nc1ccccc1OCc1nnc(-c2cccs2)o1`: the inhibition was 0%.
Consider `CC(C)(C)c1ccc(O)c(N)c1`, for which the inhibition was 2%.
As to `Clc1ccccc1OCCCCn1ccnc1`, the inhibition was 0%.
With `CCN1C(=O)C(C(=O)Nc2ccc(OC)cc2)C2CC1(C)Oc1ccccc12` (centres undefined) the figure was 0%.
As for `CC(C)(C)OC(=O)N1CCC(C(=O)N2CCCCCC2)CC1`, the inhibition was 5%.
Turning to `COc1ccc(C(=O)Nc2ccc(S(=O)(=O)Nc3onc(C)c3C)cc2)cc1`, the inhibition is 1%.
To `O=C(Nc1cccnc1)Nc1ccc2c(c1)OCO2` belongs 0%; to `O=C(CCN1C(=O)C2C3C=CC(C3)C2C1=O)Nc1c(F)cc(F)cc1Br` (centres undefined), 0%; to `CCCCCCCCNC(C)C(O)c1ccc(SC(C)C)cc1` (centres undefined), 0%.
With `O=C(c1ccccc1Cl)N1CCc2ccccc2C1` the figure was 0%; with `CN(CC(=O)N1CCN(C2CCCCC2)CC1)S(=O)(=O)c1cccc2nsnc12`, 8%.
In the case of `CC1(c2ccncc2)Nc2ccccc2-c2nc3ccccc3n21` (centres undefined), the inhibition is 0%.
In the case of `O=C(Nc1cccc(F)c1)c1ccc2c(c1)OCO2`, the inhibition is 2%.
Take `Cc1nc(SCC(=O)Nc2cc(C)on2)c2c3c(sc2n1)CCCC3`: the inhibition is 4%.
`O=C(Nc1ccccc1-c1nc2ccccc2o1)c1ccc2c(c1)OCCO2`: the inhibition was 5%.
`COc1cccc(C2C(C(=O)c3cccs3)=C(O)C(=O)N2CCCn2ccnc2)c1OC` (centres undefined): the inhibition is 0%.
For `Nc1c(C(=O)NCCc2ccccc2)nnn1Cc1ccccc1`, the inhibition was 0%.
To `CC(C)(C)SCCNC(=O)CN1C(=O)c2ccccc2S1(=O)=O` belongs 0%.
Consider `COCCn1c(C)cc(C(=O)COC(=O)CCN2C(=O)c3ccccc3C2=O)c1C`, for which the inhibition was 0%.
With `Cc1cc(C(=O)Nc2cccc(O)c2)c(C)o1`, the inhibition is 20%.
Take `O=C(C1CCN(c2nnnn2-c2ccccc2)CC1)N1CCN(c2ccccc2)CC1`: the inhibition is 0%.
For `CC(=O)Nc1ccc2nc(-c3cccnc3)[nH]c2c1`, the inhibition is 0%.
For the compound `Cc1cc(NC(=O)CSc2nnc(C3CC3)n2C)no1`, the inhibition was 0%.

A word on the inhibition: it is the change of the read-out against control, counted positive when it falls.
